Results reported in PubChem BioAssay AID504840 (Johns Hopkins Ion Channel Center, 2011).
Among all 1,500 compounds or so, about 890 (59%) were called active.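 Rule for the calls: active = inhibition of the choline-evoked signal at any tested dose together with a fitted dose-response curve; inactive = no inhibition at any dose or no curve.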 So high a share suggests a set chosen from earlier hits. Only a sample is shown. Potency and affinity values are given separately.

Target: High affinity choline transporter 1 (Homo sapiens) (UniProt Q9GZV3)
Test: human choline transporter blockers, potency – cell-based, 5-point CRC, membrane potential dye, dose response (AID 504840);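 note: 0% = buffer-only response and 100% = EC90 choline response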
Settings: HEK293-CHT, choline-induced depolarization, CHT with LV-to-AA double alanine mutation; series mostly up to 37 µM; inhibition: at the top concentration

Sequence of High affinity choline transporter 1 (Homo sapiens) (Q9GZV3 whole entry, looked up): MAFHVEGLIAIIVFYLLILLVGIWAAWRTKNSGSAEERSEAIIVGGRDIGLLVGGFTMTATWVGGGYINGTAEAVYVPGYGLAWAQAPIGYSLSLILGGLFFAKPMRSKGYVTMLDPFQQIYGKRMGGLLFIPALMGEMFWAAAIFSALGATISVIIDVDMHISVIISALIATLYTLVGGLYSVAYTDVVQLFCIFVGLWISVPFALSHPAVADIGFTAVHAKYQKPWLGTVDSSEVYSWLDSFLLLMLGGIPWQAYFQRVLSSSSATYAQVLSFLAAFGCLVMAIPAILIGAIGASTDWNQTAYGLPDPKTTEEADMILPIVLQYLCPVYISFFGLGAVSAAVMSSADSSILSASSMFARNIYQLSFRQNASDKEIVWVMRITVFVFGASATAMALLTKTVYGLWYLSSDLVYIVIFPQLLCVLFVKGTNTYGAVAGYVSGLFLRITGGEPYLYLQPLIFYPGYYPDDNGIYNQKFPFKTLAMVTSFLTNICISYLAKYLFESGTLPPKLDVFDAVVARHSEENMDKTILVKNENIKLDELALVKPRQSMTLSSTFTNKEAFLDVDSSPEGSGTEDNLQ

inhibition, inactive:
CCCCn1nc2cc(C(=O)NC3CCc4ccccc43)ccc2c1OCC (centres undefined) 48%
Cc1ccc(NC(=O)CN(C)C(=O)COC(=O)CNS(=O)(=O)c2ccc(Br)cc2Cl)cc1 62.6%
CC(Oc1ccc(Cl)cc1Cl)C(=O)Nc1ccc(S(=O)(=O)Nc2cnc3ccccc3n2)cc1 (centres undefined) 71.6%
O=C(Nc1ccc(S(=O)(=O)Nc2nccs2)cc1)c1c(F)c(F)c(F)c(F)c1F 41.6%
O=C1C[C@H]2[C@H](CO)[C@@H](OC(=O)c3ccc(-c4ccccc4)cc3)C[C@H]2O1 47.8%
O=C(Nc1ccc(S(=O)(=O)Nc2cnc3ccccc3n2)cc1)c1ccc(Cl)c([N+](=O)[O-])c1 39.5%
CC1(C)C(C=C(Cl)Cl)C1C(=O)Nc1ccc(S(=O)(=O)Nc2ncccn2)cc1 (centres undefined) 48.7%
CCC(Oc1ccccc1C)C(=O)Nc1ccc(S(=O)(=O)Nc2cc(C)on2)cc1 (centres undefined) 47.4%
COC(=O)C1=C(N)Oc2cc(C)n(CCc3ccccc3)c(=O)c2C1c1cccnc1 (centres undefined) 27.2%
CC(OC(=O)c1cc2sccc2n1C)C(=O)NC(C)(C)C (centres undefined) 49.4%
COc1ccc(N2CCN(CC(=O)Nc3c(C)cc(C)cc3C)CC2)cc1 28.8%
CN(C)c1ccc(Nc2c3c4c(cccc4n(C)c2=O)C(=O)c2ccccc2-3)cc1 38.4%
O=C(CC(=O)c1c(F)cccc1Cl)c1ccccc1O 51%
CCCCNS(=O)(=O)c1ccc(NC(=O)Cc2ccccc2[N+](=O)[O-])cc1 56.2%
CC(=O)c1cc2c(cc1NC(=O)CCNC(=O)c1ccccc1Cl)OCO2 49.1%
CCCCOC(=O)c1ccc(NC(=O)c2cc(Cl)c(Cl)cc2C(=O)O)cc1 43.3%
Cc1ccc2[nH]c3c(c2c1)CN(C(=O)CN1CCN(Cc2ccc4c(c2)OCO4)CC1)CC3 53.2%
CCOc1[nH]c(/N=C/c2ccco2)c(C#N)c1C#N 30.8%
CC(C)(C)C(=O)N1CCN(c2ccc(NC(=O)c3ccc4c(c3)OCCO4)cc2)CC1 40.2%
Cc1ccc(CNC(=O)N[C@@H](Cc2ccccc2)C(=O)O)cc1 10.7%
COc1ccc(C(=O)NC(=S)NNC(=O)CCc2ccccc2)cc1 23.3%
COC(=O)CCCCCN1C(=O)NC(C2CC2)C(C(=O)OCc2ccccc2)=C1C (centres undefined) 22.5%
CC1=C(C(=O)OC(C)C)C(c2ccc(Br)s2)NC(=O)N1C (centres undefined) 45.8%
CCOC(=O)c1cnc2c(Cl)cc(Cl)cc2c1NCCOCCO 66.2%
O=C(CS(=O)(=O)Nc1ccc(F)cc1Cl)Nc1ccc(F)cc1Cl 26.4%
CC(C(=O)NC1CCS(=O)(=O)C1)N1C(=O)/C(=C/c2ccc(Cl)cc2)SC1=S (centres undefined) 45%
Cc1ccc(S(=O)(=O)NCCC(=O)NC(C)CCc2ccccc2)cc1 (centres undefined) 46.8%
Cc1n[nH]c(=O)c2c(NC(=O)CSc3nc4ccccc4c(=O)n3C(C)C)oc(C)c12 66.6%
CC(C)n1c(=S)[nH]c2cc(Cl)ccc21 54.5%
CCn1cc(C(=O)N(CCC(C)C)c2c(N)n(Cc3ccccc3)c(=O)[nH]c2=O)c(=O)c2ccc(C)nc21 41.2%
Fc1ccc(-c2nc3c(-c4ccc(F)cc4)cnn3cc2CCN2CCOCC2)cc1 44.1%
CN1CCN(c2ccc(NC(=O)c3ccc(Cl)cc3Cl)cc2)CC1 46%
CSC1=C(C#N)C(c2ccncc2)C(C(=O)Nc2ccccc2)=C(C)N1 (centres undefined) 42.5%
CCN(CCNC(=O)CN1CCN(Cc2ccc(Cl)cc2)C1=O)c1ccccc1 0.273%
Cc1ccccc1Nc1c(-c2ccncc2)nc2ccc(Br)cn12 31%
Cc1ccc(NC(=S)Nc2ccc(F)cc2)cc1C 44.3%
Cc1ccc(NC(=S)Nc2cccc3cnccc23)cc1C 66.3%
COc1ccc([N+](=O)[O-])c(S(=O)(=O)c2ccccc2)n1 39.3%
COc1ccc(OCc2cccc(C(=O)Nn3cc([N+](=O)[O-])cn3)c2)cc1 34.8%
Cc1cc2c(ncn2Cc2ccccc2)c([N+](=O)[O-])c1C 76.9%
CC(C)c1cc(C(=O)NNC(=S)NC2CCCCC2)cs1 25.6%
CCN(CC)S(=O)(=O)c1ccc(/C=C/C(=O)NC2CCCCC2)cc1 61.1%
COc1ccc(S(=O)(=O)N2CCC(C(=O)N3CCc4ccccc4C3)CC2)cc1 51%
O=C(CCc1ccc(S(=O)(=O)N2CCOCC2)cc1)N1CCc2ccccc2C1 48.3%
CNCC(O)c1ccc(O)c(O)c1 (centres undefined) 53.6%
C#CC[N+](CC)(CC)CC#Cc1ccccc1 61.8%
Cc1cc(=O)[nH]c(SCC(=O)/C=C2\N(C)c3ccccc3C2(C)C)n1 36.3%
CC(=O)Oc1ccc(C(=O)Nc2ccc(S(=O)(=O)NCC3CCCO3)cc2)cc1 (centres undefined) 30.6%
Cn1cnnc1Sc1ccc(C(=O)NCCC(c2ccccc2)c2ccccc2)cc1[N+](=O)[O-] 67%
COc1cc(C(=O)NC(=S)NNC(=O)[C@H]2C[C@@H]2c2ccccc2)cc(OC)c1OC 9.51%
Cc1ccc(N2CC(C(=O)Nc3ncc([N+](=O)[O-])s3)CC2=O)cc1 (centres undefined) 34.5%
O=C(Nc1ncc([N+](=O)[O-])s1)C1CC(=O)N(c2ccc(F)cc2)C1 (centres undefined) 50.3%
CCCCCC(=O)c1ccc(O)cc1O 43.6%
CCN(CC)CCCNC(=O)c1cn(CC)c2ccc(S(=O)(=O)N(C)C3CCCCC3)cc2c1=O 51.1%
CCCCn1c(SCc2nnc(-c3ccccc3)o2)nc2c1c(=O)n(C)c(=O)n2C 23.6%
Cn1nc(C(=O)NCCCN2CCCCC2)c2c1-c1ccccc1SC2 62.5%
CC1CCCC(C)N1CCCNC(=O)c1ccc2c(c1)NC(=O)c1ccccc1S2 (centres undefined) 58.5%
CCCCCCCCCCCCN1[C@@H](CC(=O)O)c2cc(C(F)(F)F)ccc2S1(=O)=O 40%
CN(Cc1ccccc1F)C(=O)CCCNC(=O)c1ccc(Cl)cc1 47%
Cn1c2ccccc2c(=O)c2c(O)cccc21 15.4%
O=C(c1cnn2c(C(F)(F)F)cc(-c3cccs3)nc12)N1CCN(Cc2ccccc2)CC1 36.1%
C#CCNc1c2c(nc3ncnn13)CC(C)CC2 (centres undefined) 35.4%
Cc1ccccc1OCCC(=O)OCC(=O)c1c(N)n(CC(C)C)c(=O)n(C)c1=O 69.1%
CC(C)Cn1c(N)c(C(=O)COC(=O)CCNS(=O)(=O)c2ccccc2)c(=O)n(C)c1=O 65%
CCc1c(C)nc2ncnn2c1NCCc1ccc(Cl)cc1 28.3%
O=C(C1CCN(S(=O)(=O)c2ccc3ccccc3c2)CC1)N1CCN(c2ncccn2)CC1 47.8%
CCn1c(N2CCN(S(=O)(=O)c3ccc(OC)cc3)CC2)nc2ccccc21 56.7%
O=C(COc1ccccc1/C=C1\SC(=O)NC1=O)Nc1ccccc1 52.7%
CCN(CC)C(=O)CSc1nc2ccc(NC(=O)CSc3nccn3C)cc2s1 79.5%
Cc1ccc2c(c1)N(S(=O)(=O)c1ccc(CN3C(=O)c4cccnc4C3=O)s1)CCO2 28.7%
O=C(Cn1nc(-c2ccccc2)ccc1=O)NCc1ccc(F)cc1 55.3%
O=[N+]([O-])c1cc(-c2ncccn2)c([N+](=O)[O-])s1 49.9%
Cc1cc(C(=O)CSc2n[nH]c(N)n2)c(C)n1-c1ccc(F)cc1 24.1%
Cn1c(CN2CCCC2)c(C#N)c2ccccc21 30.8%
NS(=O)(=O)c1ccc(CCNCc2cc(Cl)ccc2OCc2ccccc2)cc1 16.5%
Cc1cccc(NC(=O)c2ccccc2O)c1C 38%
Cc1nnc(SC(C)C(=O)Nc2sc3c(c2C#N)CCCC3)[nH]c1=O (centres undefined) 23.2%
CCOC(=O)C1CCN(C(=O)CSCc2nc(-c3ccc(OCC)cc3)oc2C)CC1 41.5%
Cc1nc([N+](=O)[O-])c(Br)n1Cc1ccccc1 30.2%
